Records with an inconclusive call do not appear. Entries that show only a call come without a potency. Active and inactive are the calls of the source. Calls come from the whole dose curve.
Potency is the fitted concentration of half-maximal effect.

The assay is described as follows: qHTS assay to identify small molecule agonists of the progesterone receptor (PR) signaling pathway - cell viability counter screen (AID 1346799). Note: nearly all actives have a fitted effect of over 45% in size. As to conditions: PR-UAS-bla HEK293T viability, CellTiter-Glo luminescence, 16 h; series mostly up to 92.4 µM. An excerpt:
National Center for Advancing Translational Sciences [NCATS]
NIH Chemical Genomics Center [NCGC]
U.S. Environmental Protection Agency [EPA]
National Institutes of Environmental Health Sciences [NIEHS]
National Toxicology Program [NTP]
U.S. Food and Drug Administration [FDA]
Progesterone receptor (PR), a nuclear hormone receptor, plays an important role in development, metabolic homeostasis and reproduction. It is activated by the steroid hormone progesterone. Endocrine disrupting chemicals (EDCs) and their interactions with steroid hormone receptors like PR causes disruption of normal endocrine function. To identify the compounds that stimulate PR signaling, a PR-UAS-bla GripTite cell line i.e. PR-UAS-bla HEK293T (Invitrogen, Carlsbad, CA, USA) containing a beta-lactamase reporter gene under the control of an UAS response element was used to screen Tox21 10K compound library. The cytotoxicity of the Tox21 compound library against the PR-bla cell line was tested in parallel by measuring the cell viability using CellTiter-Glo assay in the same wells.
Tox21 Assay Protocol Summary:
PR-UAS-bla HEK293T cells were dispensed at 3,000 cells/5 uL of assay medium containing 2% charcoal stripped FBS per well into black wall/clear-bottom 1536-well plates using a Multidrop Combi (ThermoFisher Scientific, Waltham, MA) dispenser. After the assay plates were incubated at a 37C and 5% CO2 for 6 hr, 23 nL of compounds dissolved in DMSO, positive controls or DMSO only was transferred to the assay plate by a Pintool station (Kalypsys, San Diego, CA). The plates were incubated at 37C and 5% CO2 for 16 hr. Then 1 uL of LiveBLAzer B/G FRET substrate was added using a Flying Reagent Dispenser (FRD, Aurora Discovery, San Diego, CA), the plates were incubated at room temperature for 2 hours, and fluorescence intensity was measured by an Envision plate reader (PerkinElmer, Shelton, CT). For cell viability readout that measures cytotoxicity, 4 uL/well of CellTiter-Glo reagent was added into the assay plates using a FRD. After 30 min incubation at room temperature, the luminescence intensity in the plates was measured using a ViewLux (PerkinElmer) plate reader.
For orientation: Quantitative high-throughput screening tests each substance at several concentrations.
With `COc1cccc(Br)c1`, the Potency entry is “inactive”.

For the molecule `CC(=O)NC(Cc1ccccc1)C(=O)O` (stereo not given), the Potency result was “inactive”. With `CCCc1ccc(N)cc1`, the Potency entry was “inactive”. `CC(=O)OC(C)(C)C`: the Potency result is “inactive”.

As to `C#CC(O)CCCCC` (stereo not given), the Potency entry is “inactive”. `CC(=O)c1ccc(C)cc1`: the Potency result was “inactive”. On to `NC(=O)c1c(Cl)cccc1Cl`, for which the Potency result is “inactive”. For the molecule `CN(C)CCn1nnnc1SCC1=C(C(=O)O)N2C(=O)[C@@H](NC(=O)Cc3csc(N)n3)[C@H]2SC1`, the Potency entry was “inactive”. For the molecule `C=C(C)[C@@H]1CCC2=CC(=O)C[C@@H](C)[C@]2(C)C1`, the Potency result is “inactive”. On to `CCCCc1ccc2cccc(S(=O)(=O)O)c2c1`, for which the Potency entry was “inactive”. As to `NC1CCN(c2cccc(Cl)n2)CC1`, the Potency result is “inactive”.

Take `Cc1ccccc1Br`: the Potency entry was “inactive”. As to `CC(C)CCCC(C)CCCC(C)CCCCC(C)CCCC(C)CCCC(C)C` (stereo not given), the Potency result is “inactive”. Same read-out and setting: the result for `O=C(O)C(O)[C@H](O)[C@@H](O)[C@H](O)[C@H](O)CO` (stereo not given in full) reads 49.1 µM (active); that for `Nc1nc(F)nc2c1ncn2[C@@H]1O[C@H](CO)[C@@H](O)[C@@H]1O`, “inactive”; that for `CCCC(C)C(=O)O` (stereo not given), 18.5 µM (active). On to `CC(C)(O)Cc1ccccc1`, for which the Potency result was “inactive”. Take `CCCOCC(C)OCC(C)O` (stereo not given): the Potency result is “inactive”. With `CCC(C)(C)C1CCC(OC)CC1` (stereo not given), the Potency result is “inactive”.

Regarding `CC(C)(C)C(=O)/C=C/c1ccc(Cl)cc1`, the Potency entry is “inactive”. On to `CCCCCCCCCCCCCCCCCC(=O)OCCCCCCCCCCCCCC(C)C`, for which the Potency result was “inactive”. Regarding `O=C(CCOCCOCCOCCOCCC(=O)Nc1c(I)cc(I)c(C(=O)O)c1I)Nc1c(I)cc(I)c(C(=O)O)c1I`, the Potency result was “inactive”. As to `C=C(C)C(=O)OCCCCCCCCCCCCCCCCCC`, the activity change, negative = cytotoxicity was 3.91% [at 19 µM] (inactive).

Consider `COc1ccc(COC=O)cc1`, for which the Potency entry is “inactive”. Regarding `CC1=CC(C)C(C=O)C(C)C1` (stereo not given), the Potency result is “inactive”.

Regarding `Nc1nc2c(ncn2CCC(CO)CO)c(=O)[nH]1`, the Potency entry was “inactive”. Regarding `FC(F)(F)C(F)(F)C(F)(F)C(F)(F)C(F)(F)C(F)(F)C(F)(F)C(F)(F)C(F)(F)C(F)(F)F`, the activity change, negative = cytotoxicity is 0% [at 8.39 µM] (inactive). In the case of `CCC(=O)Nc1cccc(N)c1`, the Potency result was “inactive”. As to `CCN(CC)C(=O)c1ccc(O)c(OC)c1`, the Potency result was “inactive”. As for `OC/C=C/c1ccccc1`, the Potency result is “inactive”. `NCCNC(=O)c1ccc(Cl)cn1`: the Potency result is “inactive”. As for `C=CC(=O)OCCCCCC`, the Potency result was “inactive”. Turning to `CC(C)(C)OC(=O)N1C[C@@H](F)C[C@H]1C(=O)O`, the Potency result was “inactive”. As to `CC(C)c1cccc(C(C)C)c1N`, the Potency result is “inactive”.

For the molecule `NC(CS)C(=O)O` (stereo not given), the Potency entry is “inactive”. On the same count and under the same terms, the result for `CCc1cc(S(=O)(=O)O)c2cc(C(C)C)cccc1-2` reads “inactive”; that for `O=S(=O)(c1cccc2cnccc12)N1CCCNCC1`, “inactive”.

In the case of `OCCCCCCO`, the Potency was 19.6 µM (active).

Consider `O=C1OC(=O)c2cc([N+](=O)[O-])ccc21`, for which the Potency entry was “inactive”. On to `OC1OC[C@@H](O)[C@H](O)[C@H]1O` (stereo not given in full), for which the Potency entry was “inactive”.
